Results filed as inconclusive are left out. Unmarked numbers belong to inactive results. Calls come from the whole dose curve; as a rule, active = well fitted activation curve with a large enough effect in the repeat runs; inconclusive = weak or mixed curves; inactive = flat fitted curve, though single readings scatter.
assay: Caspase-3/7 induction in HepG2 cells by small molecules, qHTS assay (AID 1346978); conditions: HepG2 caspase-3/7 activation, Caspase-Glo luminescence, 17 h; series mostly up to 92.4 µM; caspase activation: at the top concentration; note: nearly all actives have a fitted effect of over 15% in size
Text: National Center for Advancing Translational Sciences [NCATS] NIH Chemical Genomics Center [NCGC] U.S. Environmental Protection Agency [EPA] National Institutes of Environmental Health Sciences [NIEHS] National Toxicology Program [NTP] Assay overview: Apoptosis is a process of programmed cell death and plays a central role in the development of multicellular organisms. It is a highly regulated process and induces cell death by activating caspases, which are the members of cysteine aspartic acid-specific protease (caspase) family. Caspases involved in apoptosis are classified by their mechanism of action as initiator caspases (caspase-2, -8, -9 and -10) and executioner caspases (caspase-3, -6, and -7). Inhibition of apoptosis results in number of cancers, autoimmune diseases, inflammatory diseases and viral infection. To identify small molecule compounds that induce apoptosis, a homogeneous, luminescent Caspase-Glo 3/7 assay was used. Wild type HepG2 cells were used to screen Tox21 libraries for identifying caspase-3/7 activity inducers.
Assay Protocol Summary: HepG2 cells were dispensed at 2,000 per well in 5uL of culture medium into white solid bottom 1536-well plates (Corning Life Sciences, Corning, NY) using a Multidrop Combi (Thermo Scientific, Waltham, MA) dispenser. The assay plates were incubated at 37 C and 5% CO2 for 5hr, and then 23nL of compounds dissolved in DMSO and positive control were transferred using a Pintool station (Wako, San Diego, CA). The assay plates were incubated at 37C and 5% CO2 for 17hr. For caspase-3/7 activity read, 4uL of Caspase-Glo 3/7 reagent (Promega Corporation, Madison, WI) was added to each well of the assay plates using Flying Reagent Dispenser (FRD, Aurora Discovery, San Diego, CA) and incubated the assay plates at room temperature for 30min. The luminescence signal was quantified using a ViewLux plate reader (Perkin Elmer, Shelton, CT).
% is set by controls: 0 for no effect and ±100 for the full control effect.

Row | SMILES | caspase activation
1 | CCCCCCCCCCCCCCCCCCOCCO | 0.0407% [at 19 µM]
2 | CCCSSCCC | 0.572%
3 | O=C(NCN1CCOCC1)c1cnccn1 | -0.146% [at 42.5 µM]
4 | C=CCOC(=O)CCCCCC | 0.712%
5 | CN(C)CC/C=C1/c2ccccc2COc2ccc(CC(=O)O)cc21 | 1.25% [at 42.5 µM]
6 | CCC(C)OC(C)CC (stereo not given) | -0.506%
7 | CC1=NN(c2ccc(S(=O)(=O)O)cc2)C(=O)C1 | -2.39%
8 | CC(C)C1OCCN1CCOC(=O)NCCCCCCNC(=O)OCCN1CCOC1C(C)C (stereo not given) | 1.04%
9 | C=C(C)[C@@H]1CC=C(C)CC1 | 0.0277%
10 | CCCC(=O)Nc1ccc(OCC(O)CNC(C)C)c(C(C)=O)c1 (stereo not given) | -1.65% [at 42.5 µM]
11 | NCc1ccc(S(N)(=O)=O)cc1 | -1.37% [at 42.5 µM]
12 | CCOc1ccccc1OCC1CNCCO1 (stereo not given) | -0.341% [at 42.5 µM]
13 | COc1c2occc2c(OC)c2c(=O)cc(C)oc12 | 0.378% [at 42.5 µM]
14 | CCCCCC(C)O (stereo not given) | 0.251%
15 | N[C@@H](CSCCCO)C(=O)O | -0.396% [at 19 µM]
16 | COc1ccc2c(c1)c1c3n2CCN(C)C3=NCC1 | 2.12% [at 42.5 µM]
17 | CC(C)[C@H]1CC[C@H](C)C[C@@H]1O | -0.193%
18 | CCCCCc1cccc(=O)o1 | 0.596%
19 | C/C=C(\C)C(C)=O | -0.0325%
20 | Nc1nnnn1-c1ccccc1 | 0.703% [at 42.5 µM]

Row | SMILES | caspase activation
21 | CCOCCOCC | 0.145%
22 | Cn1nnc2c(C(N)=O)ncn2c1=O | 0.0861% [at 42.5 µM]
23 | CC(C)Cn1cnc2c1c(=O)n(C)c(=O)n2C | 0.958% [at 42.5 µM]
24 | Cc1c(N)cccc1Cl | 0.0555%
25 | CCCCOCCOC(=O)COc1ccc(Cl)cc1Cl | -1.08%
26 | CCCCCCCCCCCCCCC(=O)NC(CO)CCCCCCCCCCCCCC (stereo not given) | -0.492%
27 | O=C(O)CSCC(=O)NC1CCSC1=O (stereo not given) | -1.36% [at 42.5 µM]
28 | CCCCC1CCC(O)CC1 (stereo not given) | -0.172%
29 | O=C1CCC(=O)N1Cl | -0.172%
30 | O/N=C/C=N/O | 0.681%
31 | CCNC(=O)NCc1cccc(Cl)c1 | -1.78% [at 42.5 µM]
32 | C=CC/C=C/C | 0.42%
33 | N#CCC(=O)NN | -0.269% [at 42.5 µM]
34 | C/C(CC(C)C)=N\O | -0.28%
35 | CCCC(CC)c1ccccc1 (stereo not given) | 0.313%
36 | O=C[O][Al]([O]C=O)[O]C=O | 0.151%
37 | CC1(C)O[C@H]2CC(=O)OC[C@]23[C@H]2CC[C@@]4(C)[C@H](c5ccoc5)OC(=O)[C@H]5O[C@]54[C@]2(C)C(=O)C[C@@H]13 | 1.99% [at 42.5 µM]
38 | Nc1nc(-c2ccccc2)c(Br)c(=O)[nH]1 | -1.2% [at 42.5 µM]
39 | Cc1c(NC(=O)c2cccnc2)c(=O)n(-c2ccccc2)n1C | 1.06% [at 42.5 µM]
40 | O=C(Cn1ccnc1[N+](=O)[O-])NCc1ccccc1 | 0.779% [at 42.5 µM]

Source: PubChem BioAssay (Tox21)
